Measured values from PubChem BioAssay (NCI).
The panel holds about 79,000 compounds, 15% with a hit somewhere; the sample as a whole holds those more often. Activity calls are given as the source filed them. No stated cut-off is given here; in the data, active means growth inhibition above about 70%; inactive means the rest.

Columns and labels:
[1] = NCI Yeast Anticancer Drug Screen. Data for the rad52 strain (AID 147);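 further: 0% = growth of vehicle-treated control cultures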; details: S. cerevisiae rad52 mutant growth inhibition, stronger effect = higher value
Procedure, shortened: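 Genetically altered yeast (DNA damage repair defect) treated with compound; inhibition calculated relative to vehicle.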

[2] = NCI Yeast Anticancer Drug Screen. Data for the rad50EPP+ strain (AID 151);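 further: 0% = growth of vehicle-treated control cultures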; details: S. cerevisiae rad50 mutant strain, stronger effect = higher value
Procedure, shortened: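 Strain rad50EPP+; compound exposure; % growth inhibition vs vehicle.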

[3] = NCI Yeast Anticancer Drug Screen. Data for the mgt1 strain (AID 153); details: S. cerevisiae mgt1 mutant growth inhibition, stronger effect = higher value
Procedure, shortened: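 Read-out: yeast growth inhibition vs vehicle control. Strain mgt1, drawn from a panel altered in DNA damage repair or cell cycle control.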

[4] = NCI Yeast Anticancer Drug Screen. Data for the rad50 strain (AID 155);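 further: 0% = growth of vehicle-only cultures of the same strain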; details: S. cerevisiae rad50 strain growth inhibition, stronger effect = higher value
Procedure, shortened: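 A DNA repair-deficient yeast mutant serves as the test organism; compound-induced growth inhibition is calculated against vehicle-treated cells.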

[5] = NCI Yeast Anticancer Drug Screen. Data for the mec2-1 strain (AID 157); details: S. cerevisiae mec2-1 strain, stronger effect = higher value
Procedure, shortened: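 Cells of the genetically defined mec2-1 yeast strain are incubated with test compound. Inhibition of growth is calculated against vehicle-treated controls.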

[6] = NCI Yeast Anticancer Drug Screen. Data for the rad14 strain (AID 159);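 further: 0% = growth of vehicle-treated control cultures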; details: S. cerevisiae rad14 strain growth inhibition, stronger effect = higher value
Procedure, shortened: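 Vehicle-treated cultures served as the baseline for growth inhibition of a DNA repair-mutant yeast strain exposed to each compound.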

[7] = NCI Yeast Anticancer Drug Screen. Data for the sgs1 mgt1 strain (AID 161);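 further: 0% = growth of cultures given vehicle only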; details: S. cerevisiae sgs1 mgt1 strain, stronger effect = higher value
Procedure, shortened: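 Mutant yeast exposed to compound; growth scored against vehicle-only wells.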

[8] = NCI Yeast Anticancer Drug Screen. Data for the CLN2oe strain (AID 163);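 further: 0% = growth of vehicle-only control cultures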; details: S. cerevisiae CLN2oe strain, stronger effect = higher value
Procedure, shortened: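 Strain altered in cell-cycle control, incubated with compound; growth compared to solvent-treated controls.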

[9] = NCI Yeast Anticancer Drug Screen. Data for the cln2 rad14 strain (AID 165);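 further: 0% = growth equal to vehicle treated cultures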; details: S. cerevisiae cln2 rad14 strain, stronger effect = higher value
Procedure, shortened: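 The screen exposed genetically defined yeast (cln2 rad14) to test compounds and scored growth inhibition relative to vehicle-treated controls.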

[10] = NCI Yeast Anticancer Drug Screen. Data for the mlh1 strain (AID 171);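 further: 0% = growth of vehicle-treated control cultures of the same strain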; details: S. cerevisiae mlh1 strain growth inhibition, stronger effect = higher value
Procedure, shortened: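 Yeast screen: mutant strain plus compound, growth scored against vehicle control wells.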

[11] = NCI Yeast Anticancer Drug Screen. Data for the sgs1 strain (AID 173);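 further: 0% = growth of vehicle-only control cultures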; details: S. cerevisiae sgs1 mutant, stronger effect = higher value
Procedure, shortened: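 Inhibition of yeast growth served as the measure. The mutant strain was treated with each compound, and growth was normalised to cultures receiving vehicle alone.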

[12] = NCI Yeast Anticancer Drug Screen. Data for the mlh1 rad18 strain (AID 175); details: S. cerevisiae mlh1 rad18 strain growth inhibition, stronger effect = higher value
Procedure, shortened: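 Compound-treated yeast growth, normalised to vehicle controls. Strain bears defined DNA repair mutations.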

[13] = NCI Yeast Anticancer Drug Screen. Data for the rad18 strain (AID 177); details: S. cerevisiae rad18 mutant growth inhibition, stronger effect = higher value
Procedure, shortened: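 Inhibition values reflect reduced yeast growth compared with vehicle-treated controls, using a strain engineered with a DNA damage repair defect.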

[14] = NCI Yeast Anticancer Drug Screen. Data for the wt1 strain (AID 149);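 further: 0% = growth of vehicle-treated wt1 cultures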; details: S. cerevisiae wt1 strain (SPY 50644) growth inhibition, stronger effect = higher value
Procedure, shortened: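 Vehicle-normalised growth inhibition; strain wt1; compound exposure.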

[15] = NCI Yeast Anticancer Drug Screen. Data for the bub3 strain (AID 167); details: S. cerevisiae bub3 mutant strain, stronger effect = higher value
Procedure, shortened: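 Inhibition values come from growth of compound-treated mutant yeast normalised to vehicle-treated controls.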

[16] = at 5.0 µM (retest, dose inferred, filed as 0.5)
[17] = at 50.0 µM (retest, dose inferred, filed as 5.0)

Measured: growth inhibition

N#Cc1cc(N(CCCl)CCCl)c([N+](=O)[O-])cc1[N+](=O)[O-]
inactive: [1]; at 1.2 µM 7% | [1]; at 3.7 µM 19% | [1]; at 11.0 µM 28% | [1]; at 33.0 µM 67% | [2]; at 1.2 µM 15% | [2]; at 3.7 µM 17% | [2]; at 11.0 µM 11% | [2]; at 33.0 µM 32% | [2]; at 100.0 µM 39% | [3]; at 1.2 µM -2% | [3]; at 3.7 µM -8% | [3]; at 11.0 µM -4% | [3]; at 33.0 µM 28% | [4]; at 1.2 µM -4% | [4]; at 3.7 µM -8% | [4]; [16] 5% | [4]; at 11.0 µM 10% | [4]; at 33.0 µM 40% | [4]; [17] 42% | [4]; at 100.0 µM 65% | [5]; at 1.2 µM 22% | [5]; at 3.7 µM 24% | [5]; [16] -43% | [5]; at 11.0 µM 23% | [5]; at 33.0 µM 28% | [5]; [17] 11% | [5]; at 100.0 µM 67% | [6]; at 1.2 µM 3% | [6]; at 3.7 µM 7% | [6]; at 11.0 µM 19% | [6]; at 33.0 µM 61% | [7]; [16] -19% | [7]; [17] 46% | [8]; at 1.2 µM 2% | [8]; at 3.7 µM 6% | [8]; at 11.0 µM -2% | [8]; at 33.0 µM 14% | [9]; [16] 11% | [9]; [17] 43% | [10]; at 1.2 µM 34% | [10]; at 3.7 µM 4% | [10]; at 11.0 µM 34% | [11]; at 1.2 µM 29% | [11]; at 3.7 µM 31% | [11]; at 11.0 µM 44% | [12]; [16] 21% | [13]; at 1.2 µM 64%
active: [1]; at 100.0 µM 85% | [3]; at 100.0 µM 87% | [4]; at 50.0 µM 87.4% | [5]; at 50.0 µM 88.8% | [6]; at 100.0 µM 88% | [7]; at 50.0 µM 90.3% | [8]; at 100.0 µM 71% | [9]; at 50.0 µM 79.5% | [10]; at 33.0 µM 70% | [10]; at 100.0 µM 92% | [11]; at 33.0 µM 82% | [11]; at 100.0 µM 92% | [12]; [17] 76% | [12]; at 50.0 µM 80.5% | [13]; at 3.7 µM 82% | [13]; at 11.0 µM 89% | [13]; at 33.0 µM 95% | [13]; at 100.0 µM 95%

CC[C@](O)(C(=O)O)c1cc2n(c(=O)c1CO)Cc1cc3ccccc3nc1-2
active: [14]; at 33.0 µM 92% | [14]; at 100.0 µM 94% | [2]; at 1.2 µM 80% | [2]; at 3.7 µM 93% | [2]; at 11.0 µM 96% | [2]; at 33.0 µM 97% | [2]; at 100.0 µM 98% | [3]; at 33.0 µM 80% | [3]; at 100.0 µM 95% | [4]; at 1.2 µM 95% | [4]; at 3.7 µM 97% | [4]; [16] 97% | [4]; at 11.0 µM 97% | [4]; at 33.0 µM 97% | [4]; [17] 98% | [4]; at 50.0 µM 98.3% | [4]; at 100.0 µM 97% | [5]; at 3.7 µM 82% | [5]; [16] 95% | [5]; at 11.0 µM 94% | [5]; at 33.0 µM 95% | [5]; [17] 98% | [5]; at 50.0 µM 97% | [5]; at 100.0 µM 96% | [6]; at 11.0 µM 81% | [6]; at 33.0 µM 93% | [6]; at 100.0 µM 96% | [7]; [16] 88% | [7]; [17] 97% | [7]; at 50.0 µM 97.2% | [8]; at 11.0 µM 88% | [8]; at 33.0 µM 93% | [8]; at 100.0 µM 96% | [9]; [17] 96% | [9]; at 50.0 µM 87.8% | [15]; at 33.0 µM 91% | [15]; [17] 97% | [15]; at 50.0 µM 96.8% | [15]; at 100.0 µM 95% | [10]; at 11.0 µM 81% | [10]; at 33.0 µM 94% | [10]; at 100.0 µM 97% | [11]; at 11.0 µM 92% | [11]; at 33.0 µM 95% | [11]; at 100.0 µM 97% | [12]; [16] 83% | [12]; [17] 97% | [12]; at 50.0 µM 96.5% | [13]; at 11.0 µM 82% | [13]; at 33.0 µM 93% | [13]; at 100.0 µM 96%
inactive: [14]; at 1.2 µM 0% | [14]; at 3.7 µM 10% | [14]; at 11.0 µM 67% | [3]; at 1.2 µM -1% | [3]; at 3.7 µM 7% | [3]; at 11.0 µM 67% | [5]; at 1.2 µM 14% | [6]; at 1.2 µM 3% | [6]; at 3.7 µM 29% | [8]; at 1.2 µM -7% | [8]; at 3.7 µM 36% | [9]; [16] 66% | [15]; at 1.2 µM -16% | [15]; at 3.7 µM -3% | [15]; [16] 58% | [15]; at 11.0 µM 67% | [10]; at 1.2 µM 3% | [10]; at 3.7 µM 21% | [11]; at 1.2 µM 17% | [11]; at 3.7 µM 64% | [13]; at 1.2 µM 4% | [13]; at 3.7 µM 29%
